Among all 24,000 compounds or so, about 70 (0.3%) were called active. What follows is part of a selection rich in actives, with near analogues and random picks from the rest. A number with no mark means an inactive call. Cut-off read from the data, not from the text of the source: active = inhibition above about 30%; inconclusive = no clear call, values can overlap the other calls; inactive = below that.
These compounds were tested against N-formyl peptide receptor 2 (Homo sapiens) (UniProt P25090) (assay: small molecules displacing FPRL1 fluorescent ligand – cell-based, FPR counter-screen, flow cytometry, primary screen (AID 441;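 note: 0% = buffer alone and 100% = receptor blocker peptide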)). Details: FPRL1-expressing cells, fluorescent ligand binding inhibition, hits give high values, concentration not given here.
Chain of N-formyl peptide receptor 2 (Homo sapiens) (P25090 whole entry, looked up): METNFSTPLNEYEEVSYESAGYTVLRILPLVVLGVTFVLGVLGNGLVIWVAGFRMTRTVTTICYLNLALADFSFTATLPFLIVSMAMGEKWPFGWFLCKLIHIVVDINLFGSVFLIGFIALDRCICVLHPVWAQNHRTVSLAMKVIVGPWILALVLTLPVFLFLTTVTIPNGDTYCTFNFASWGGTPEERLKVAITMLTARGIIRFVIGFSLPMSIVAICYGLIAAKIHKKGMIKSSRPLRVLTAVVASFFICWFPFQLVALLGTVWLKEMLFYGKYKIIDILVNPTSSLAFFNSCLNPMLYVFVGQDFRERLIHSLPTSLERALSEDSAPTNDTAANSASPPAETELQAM

| Compound | inhibition [%] |
| --- | --- |
| COc1cccc(Nc2nnc(SCC(=O)N3CC(C)OC(C)C3)s2)c1 (stereo unspecified) | -0.3 |
| COc1cc(C2C(C(=O)Nc3ccc(F)cc3)=C(C)Nc3nc(CCCO)nn32)cc(OC)c1OC (stereo unspecified) | -2.7 |
| COc1ccc(/C(O)=C2/C(=O)C(=O)N(CC3CCCO3)C2c2ccc(OC)c(OC)c2)cc1 (stereo unspecified) | -7.5 |
| CCN1CCN(Cc2c(O)ccc3c(=O)c(-c4ccc(OC)c(OC)c4)c(C(F)(F)F)oc23)CC1 | -3.1 |
| Cn1c(=O)c2[nH]c(NCC3CCCO3)nc2n(-c2ccccc2)c1=O (stereo unspecified) | -0.4 |
| Cc1nnc(SCCCn2c(N3CCCCC3)nc3c2c(=O)[nH]c(=O)n3C)s1 | 0.8 |
| Cc1ccc(-n2nc3cc(Cl)c(NC(=O)c4ccco4)cc3n2)cc1 | -4.7 |
| CCn1cc(C(=O)NC2CCCCCC2)c(=O)c2cc(S(=O)(=O)N3CCCCC3)ccc21 | -5.2 |
| O=C1NC2(CCCCC2)N=C1c1ccccc1 | -5.4 |
| CCOC(=O)c1nc(-c2ccc3c(c2)OCO3)[nH]c1C | -7.4 |
| CCOC(=O)c1nnn(-c2nonc2OC)c1-c1ccccc1 | 5.9 |
| CCOc1ccc(-c2nnn(CC(=O)N3CCN(c4ccc(F)cc4)CC3)n2)cc1OCC | -1.6 |
| Cc1cccc(N2CCN(C(=O)c3cc4c(=O)[nH]c5ccccc5c4n3C)CC2)c1C | -5 |
| O=C(CCSCCc1ccccn1)Nc1nccs1 | 0.5 |
| CCOC(=O)N1CCC(NC(=O)Cn2cc3c(n2)CCCCC3)CC1 | 0.2 |
| CCOC(=O)c1ccc(-n2c(C)nc3c(cnn3-c3ccccc3C)c2=O)cc1 | -6 |
| c1cc(-c2nn[nH]n2)ccc1CN1CCCCC1 | -4.3 |
| O=C(NCc1ccco1)C1CCCN(S(=O)(=O)c2cnc[nH]2)C1 (stereo unspecified) | 0.2 |
| Cc1nc2ncnn2c(C)c1CCC(=O)N1CCN(C(=O)c2ccco2)CC1 | -3.3 |
| CCOC(=O)n1c(SCC(=O)N(CC)CC)nc2ccccc21 | -1.8 |
| COc1cccc(CN2C(=O)CCC2(C)C(=O)NC2CCCCCC2)c1 (stereo unspecified) | 7.7 |
| COc1ccc(S(=O)(=O)NC2(C(F)(F)F)N=C3SCCN3C2=O)cc1 (stereo unspecified) | 0.8 |
| CCOC(=O)c1ccc(NC(=O)Cn2nnc(-c3ccc(C)cc3)n2)cc1 | 3.3 |
| COc1ccccc1C(=O)NCCn1cc(SCC(=O)NCc2ccco2)c2ccccc21 | 2.6 |
| CCOc1nc(OCC)nc(-n2cc(-c3ccccc3)nn2)n1 | 3 |
| CCOC(=O)C1CCN(C(=O)Cc2c(C(=O)O)[nH]c3ccccc23)CC1 | 0.3 |
